According to PubChem BioAssay (EPA / NIEHS):
Where “and” joins values, the source holds several entries; their conditions need not be identical. Identical values can stand only once. Inconclusive results are not listed. Where a structure was tested more than once in an assay, its records may differ in their call. Calls of active or inactive are those of the source. Rule for the calls, unless noted: active = hit-call score of the fitted dose curve at least 0.9, where 1 is the maximum; inactive = score below 0.9.

Assays:
[1] = target: Bile acid receptor (Homo sapiens) (UniProt Q96RI1); assay: ATG_FXR_TRANS: Attagene TRANS-FACTORIAL HepG2 Assay for Farnesoid X Receptor (FXR) (AID 2282979; active = hit-call score of the fitted dose curve at least 0.9, where 1 is the maximum;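 note: hits raise reporter mRNA above DMSO so AC50 marks FXR activation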); conditions: HepG2 Attagene TRANS FXR-GAL4 reporter transcription
How it was run: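 Transient transfection of HepG2 with multiplexed GAL4-UAS reporter units; exogenous FXR-GAL4 chimera. Dose 24 h → TriZol RNA → oligo(dT) RT → PCR, 6-FAM primer extension, HpaI cut → CE. Gain vs DMSO.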

[2] = ATG_M_32_TRANS: Attagene TRANS-FACTORIAL HepG2 Assay for M32 Transcription Factor (Internal Marker) (AID 2282984; active = hit-call score of the fitted dose curve at least 0.9, where 1 is the maximum;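 note: transcript level of a background control reporter unit measured by RT-PCR and capillary electrophoresis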); conditions: HepG2 Attagene TRANS M32 internal marker reporter
How it was run: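 After 24 h dosing of transfected HepG2 cells, total RNA was reverse-transcribed, reporter sequences PCR-amplified, 6-FAM labelled by primer extension and HpaI-digested before capillary electrophoresis. Signal increase over DMSO was fitted.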

[3] = target: Nuclear receptor subfamily 4 group A member 2 (Homo sapiens) (UniProt P43354); assay: ATG_NURR1_TRANS: Attagene TRANS-FACTORIAL HepG2 Assay for human Nuclear Receptor Related Protein 1 (NURR1) (AID 2282985; active = hit-call score of the fitted dose curve at least 0.9, where 1 is the maximum); conditions: HepG2 Attagene TRANS reporter, mRNA readout
How it was run: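 Chimeric NR-Gal4 fusion activity measured in HepG2 after 24 h treatment. Reporter transcripts detected by RT-PCR and capillary electrophoresis fluorescence; positive-direction curve fitting against DMSO.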

[4] = target: Transcriptional activator Myb (Homo sapiens) (UniProt P10242); assay: ATG_Myb_CIS: Attagene CIS-FACTORIAL HepG2 Assay for human Myeloblastosis (Myb) Proto-Oncogene Transcription Factor (AID 2282986); conditions: HepG2 Attagene CIS-FACTORIAL Myb reporter transcription; actives raise or lower the signal
How it was run: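 HepG2 cells were transiently transfected with cis-regulated multiple reporter transcription units reflecting endogenous Myb activity, then exposed to compound for 24 hours. Reporter mRNA was measured by RT-PCR with capillary electrophoresis; bidirectional fitting versus DMSO baseline.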

[5] = target: Nuclear respiratory factor 1 (Homo sapiens) (UniProt Q16656); assay: ATG_NRF1_CIS: Attagene CIS-FACTORIAL HepG2 Assay for human Nuclear Respiratory Factor 1 (NRF1) Orphan Gene (AID 2282987); conditions: HepG2 NRF1 cis-element reporter, Attagene multiplex; actives raise or lower the signal
How it was run: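 HepG2 cells transiently transfected with multiple reporter transcription units under cis-regulatory promoter control, so endogenous transcription-factor activity is read. After 24 h compound exposure, reporter mRNA quantified by RT-PCR, fluorescent labelling, HpaI digestion and capillary electrophoresis; bidirectional fitting versus DMSO.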

[6] = ATG_NFI_CIS: Attagene CIS-FACTORIAL HepG2 Assay for human Nuclear Factor I (NFI) (AID 2282989); conditions: HepG2 cis-regulatory reporter, NFI response element transcription; actives raise or lower the signal
How it was run: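 After transient transfection of HepG2 with cis-promoter reporter constructs and 24 h dosing, RNA is reverse-transcribed, amplified, 6-FAM end-labelled and HpaI-digested before capillary analysis. Bidirectional curve fitting against DMSO.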

[7] = target: Myc proto-oncogene protein (Homo sapiens) (UniProt P01106); assay: ATG_Myc_CIS: Attagene CIS-FACTORIAL HepG2 Assay for human Myelocytomatosis (Myc) Proto-Oncogene Transcription Factor (AID 2282990); conditions: HepG2, Attagene cis-reporter transcription factor activity; actives raise or lower the signal
How it was run: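 HepG2 cells transiently transfected with multiple cis-promoter-driven reporter transcription units, so endogenous TF activity is read. After 24 h compound exposure, reporter mRNA was quantified by RT-PCR, 6-FAM labelling, HpaI digestion and capillary electrophoresis; bidirectional fit versus DMSO.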

[8] = ATG_NF_kB_CIS: Attagene CIS-FACTORIAL HepG2 Assay for human Nuclear Factor Kappa B (NF-kB) (AID 2282991); conditions: HepG2 Attagene cis-factorial NF-kB reporter mRNA; actives raise or lower the signal
How it was run: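 HepG2 cells transiently transfected with multiplexed cis-element reporter units measuring endogenous transcription factor activity; reporter mRNA read 24 h after dosing by RT-PCR, fluorescent labelling, HpaI digestion and capillary electrophoresis. Bidirectional fit against DMSO baseline.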

[9] = ATG_Oct_MLP_CIS: Attagene CIS-FACTORIAL HepG2 Assay for human Octamer-Binding Transcription Factor (Oct) (AID 2282993); conditions: HepG2 Attagene cis-factorial Oct reporter, mRNA; actives raise or lower the signal
How it was run: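 Cells of the HepG2 line express promoter-controlled reporter sequences whose mRNA levels, after 24 h treatment, are measured by RT-PCR and capillary electrophoresis. Increases and decreases are scored relative to DMSO.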

[10] = target: Cellular tumor antigen p53 (Homo sapiens) (UniProt P04637); assay: ATG_p53_CIS: Attagene CIS-FACTORIAL HepG2 Assay for human p53 Transcription Factor (AID 2282994); conditions: HepG2 p53 cis-element reporter, Attagene mRNA; actives raise or lower the signal
How it was run: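 In HepG2 cells, reporter transcription units under cis-regulatory promoters were transiently introduced. Following 24 h treatment, RNA was processed to labelled, digested cDNA fragments read by capillary electrophoresis; fitting was bidirectional versus DMSO.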

[11] = BSK_3C_TissueFactor: BioMAP Diversity Plus: 3C Assay for Tissue Factor Biomarker Activity (AID 2282997); conditions: BioMAP 3C HUVEC, tissue factor biomarker readout; actives raise or lower the signal
How it was run: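 After a 24 h chemical exposure of primary human umbilical vein endothelial cells, Tissue Factor levels were quantified by ELISA.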

[12] = BSK_3C_uPAR: BioMAP Diversity Plus: 3C Assay for Urokinase-type plasminogen activator receptor (uPAR) Biomarker Activity (AID 2282998); conditions: BioMAP 3C HUVEC, uPAR biomarker ELISA; actives raise or lower the signal
How it was run: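 Endothelial primary cells of human umbilical vein origin received test chemical; 24 h later uPAR was assayed by ELISA. Fitting was bidirectional, DMSO as negative control.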

[13] = BSK_3C_VCAM1: BioMAP Diversity Plus: 3C Assay for Vascular cell adhesion molecule 1 (VCAM1) Biomarker Activity (AID 2282999); conditions: BioMAP 3C HUVEC, VCAM1 ELISA, cytokine-stimulated; actives raise or lower the signal
How it was run: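 Vascular primary endothelium (human umbilical vein) was exposed to chemicals and assayed 24 h later. VCAM-1 levels came from ELISA, with DMSO serving as baseline for bidirectional fitting.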

[14] = target: Oxysterols receptor LXR-beta (Homo sapiens) (UniProt P55055); assay: ATG_LXRb_TRANS: Attagene TRANS-FACTORIAL HepG2 Assay for human Liver X Receptor beta (LXRb) (AID 2282981; active = hit-call score of the fitted dose curve at least 0.9, where 1 is the maximum); conditions: HepG2 Attagene TRANS GAL4-LXRb reporter, mRNA
How it was run: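 Measures induction of a Gal4-driven reporter transcript in HepG2 cells expressing an exogenous LXRb-Gal4 fusion. Cells are exposed to compound for 24 h before RNA isolation and RT-PCR with capillary electrophoresis detection.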

[15] = ATG_M_06_TRANS: Attagene TRANS-FACTORIAL HepG2 Assay for M06 Transcription Factor (Internal Marker) (AID 2282983; active = hit-call score of the fitted dose curve at least 0.9, where 1 is the maximum); conditions: HepG2 Attagene TRANS M06 internal marker reporter
How it was run: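 Background control endpoint: reporter mRNA from transiently transfected HepG2 after 24 h dosing, detected by RT-PCR with capillary electrophoresis fluorescence. Analysed for gain versus DMSO.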

[16] = target: Hepatocyte nuclear factor 4-alpha (Homo sapiens) (UniProt P41235); assay: ATG_HNF4a_TRANS: Attagene TRANS-FACTORIAL HepG2 Assay for human Hepatocyte Nuclear Factor 4 alpha (HNF4a) (AID 2282982; active = hit-call score of the fitted dose curve at least 0.9, where 1 is the maximum); conditions: HepG2 HNF4a transactivation reporter, mRNA readout
How it was run: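 In this trans-factorial format, a chimeric HNF4a-GAL4 fusion drives a GAL4-UAS reporter in transfected HepG2 liver cells. After 24 h treatment, reporter mRNA induction is measured by RT-PCR with capillary electrophoresis, relative to DMSO.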

[17] = ATG_NRF2_ARE_CIS: Attagene CIS-FACTORIAL HepG2 Assay for human Nuclear Factor Erythroid 2 Related Factor 2 (NFR2) response to Antioxidant Response Elements (ARE) (AID 2282992); conditions: HepG2 Attagene ARE/NRF2 reporter, transcription factor activity; actives raise or lower the signal
How it was run: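 Using transiently transfected HepG2 cells exposed for 24 h, reporter mRNA levels were determined by RT-PCR with fluorescent primer extension and capillary electrophoresis, analysed for gain or loss of signal against DMSO.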

[18] = target: Oxysterols receptor LXR-alpha (Homo sapiens) (UniProt Q13133); assay: ATG_LXRa_TRANS: Attagene TRANS-FACTORIAL HepG2 Assay for human Liver X Receptor alpha (LXRa) (AID 2282980; active = hit-call score of the fitted dose curve at least 0.9, where 1 is the maximum); conditions: HepG2 Attagene TRANS reporter, LXRa transactivation
How it was run: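 Transfect HepG2 with GAL4-UAS multiplex reporter constructs (TRANS format, chimeric receptor-GAL4); treat 24 h; extract RNA, reverse-transcribe, PCR-amplify, FAM-label, HpaI-digest; resolve fragments by capillary electrophoresis. Upward response vs DMSO.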

Sequence of Myc proto-oncogene protein (Homo sapiens) (P01106 whole entry, looked up): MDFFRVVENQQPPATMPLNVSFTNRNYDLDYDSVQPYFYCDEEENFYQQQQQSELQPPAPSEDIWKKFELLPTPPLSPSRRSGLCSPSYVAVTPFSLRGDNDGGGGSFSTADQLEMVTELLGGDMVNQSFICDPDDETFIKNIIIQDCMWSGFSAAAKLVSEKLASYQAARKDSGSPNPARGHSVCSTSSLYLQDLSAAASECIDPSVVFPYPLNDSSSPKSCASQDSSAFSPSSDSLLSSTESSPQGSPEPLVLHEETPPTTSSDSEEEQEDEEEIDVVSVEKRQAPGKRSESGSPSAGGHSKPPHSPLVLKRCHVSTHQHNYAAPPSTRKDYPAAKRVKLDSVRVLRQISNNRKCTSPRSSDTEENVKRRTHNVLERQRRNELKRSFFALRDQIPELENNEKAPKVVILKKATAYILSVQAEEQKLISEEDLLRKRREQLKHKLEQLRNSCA
Sequence of Cellular tumor antigen p53 (Homo sapiens) (P04637 whole entry, looked up, the tested form may be a part): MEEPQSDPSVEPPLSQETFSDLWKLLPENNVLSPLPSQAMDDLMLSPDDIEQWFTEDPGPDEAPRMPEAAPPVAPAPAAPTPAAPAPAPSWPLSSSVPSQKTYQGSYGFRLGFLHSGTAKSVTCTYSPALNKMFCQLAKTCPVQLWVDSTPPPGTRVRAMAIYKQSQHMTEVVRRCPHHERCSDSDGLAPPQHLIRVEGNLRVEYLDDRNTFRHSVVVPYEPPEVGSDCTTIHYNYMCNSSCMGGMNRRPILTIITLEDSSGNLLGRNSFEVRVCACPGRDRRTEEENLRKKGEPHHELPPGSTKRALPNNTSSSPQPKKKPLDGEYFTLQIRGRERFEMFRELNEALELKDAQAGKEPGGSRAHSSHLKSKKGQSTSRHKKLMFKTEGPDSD
Sequence of Oxysterols receptor LXR-beta (Homo sapiens) (P55055 whole entry, looked up, the tested form may be a part): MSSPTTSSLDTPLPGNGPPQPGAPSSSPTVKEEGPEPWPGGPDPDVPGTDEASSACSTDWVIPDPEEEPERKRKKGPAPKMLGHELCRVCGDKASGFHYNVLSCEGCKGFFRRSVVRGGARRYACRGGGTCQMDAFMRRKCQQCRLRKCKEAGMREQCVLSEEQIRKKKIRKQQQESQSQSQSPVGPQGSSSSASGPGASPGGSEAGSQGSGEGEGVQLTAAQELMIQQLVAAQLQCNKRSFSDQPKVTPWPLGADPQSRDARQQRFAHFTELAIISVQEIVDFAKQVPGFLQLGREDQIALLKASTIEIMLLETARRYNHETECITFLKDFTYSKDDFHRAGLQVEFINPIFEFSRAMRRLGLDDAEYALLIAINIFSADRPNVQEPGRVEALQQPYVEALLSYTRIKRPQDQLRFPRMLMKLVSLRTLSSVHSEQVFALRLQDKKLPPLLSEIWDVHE
Sequence of Bile acid receptor (Homo sapiens) (Q96RI1 whole entry, looked up, the tested form may be a part): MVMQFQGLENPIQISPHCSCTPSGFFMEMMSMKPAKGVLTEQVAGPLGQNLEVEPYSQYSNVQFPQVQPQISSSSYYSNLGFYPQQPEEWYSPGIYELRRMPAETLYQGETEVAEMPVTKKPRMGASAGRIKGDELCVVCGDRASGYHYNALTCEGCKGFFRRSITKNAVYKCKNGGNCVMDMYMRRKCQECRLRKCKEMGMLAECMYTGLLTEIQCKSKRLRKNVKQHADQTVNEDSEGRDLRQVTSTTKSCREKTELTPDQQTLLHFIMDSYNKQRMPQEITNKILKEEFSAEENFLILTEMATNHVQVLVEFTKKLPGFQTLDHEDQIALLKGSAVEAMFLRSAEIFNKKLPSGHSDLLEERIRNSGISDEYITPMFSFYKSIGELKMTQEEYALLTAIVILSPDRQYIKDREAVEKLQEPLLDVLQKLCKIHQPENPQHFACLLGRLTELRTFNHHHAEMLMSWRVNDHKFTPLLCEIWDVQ
Sequence of Transcriptional activator Myb (Homo sapiens) (P10242 whole entry, looked up): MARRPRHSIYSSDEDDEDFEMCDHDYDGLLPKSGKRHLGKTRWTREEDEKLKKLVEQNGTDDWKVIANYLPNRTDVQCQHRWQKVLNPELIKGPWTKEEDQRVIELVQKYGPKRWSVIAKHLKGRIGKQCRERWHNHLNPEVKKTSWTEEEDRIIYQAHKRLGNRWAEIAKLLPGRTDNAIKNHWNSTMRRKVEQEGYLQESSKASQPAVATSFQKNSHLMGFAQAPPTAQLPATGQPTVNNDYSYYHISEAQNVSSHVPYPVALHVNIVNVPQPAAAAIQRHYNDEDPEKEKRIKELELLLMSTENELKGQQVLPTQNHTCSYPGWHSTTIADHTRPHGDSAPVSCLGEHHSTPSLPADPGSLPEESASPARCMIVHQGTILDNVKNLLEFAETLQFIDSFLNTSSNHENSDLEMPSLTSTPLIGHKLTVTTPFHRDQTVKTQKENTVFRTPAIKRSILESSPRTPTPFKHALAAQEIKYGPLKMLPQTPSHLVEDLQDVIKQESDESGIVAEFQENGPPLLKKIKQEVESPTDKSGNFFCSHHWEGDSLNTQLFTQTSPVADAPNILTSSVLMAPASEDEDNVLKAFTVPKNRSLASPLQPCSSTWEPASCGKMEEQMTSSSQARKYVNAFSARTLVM
Sequence of Nuclear receptor subfamily 4 group A member 2 (Homo sapiens) (P43354 whole entry, looked up, the tested form may be a part): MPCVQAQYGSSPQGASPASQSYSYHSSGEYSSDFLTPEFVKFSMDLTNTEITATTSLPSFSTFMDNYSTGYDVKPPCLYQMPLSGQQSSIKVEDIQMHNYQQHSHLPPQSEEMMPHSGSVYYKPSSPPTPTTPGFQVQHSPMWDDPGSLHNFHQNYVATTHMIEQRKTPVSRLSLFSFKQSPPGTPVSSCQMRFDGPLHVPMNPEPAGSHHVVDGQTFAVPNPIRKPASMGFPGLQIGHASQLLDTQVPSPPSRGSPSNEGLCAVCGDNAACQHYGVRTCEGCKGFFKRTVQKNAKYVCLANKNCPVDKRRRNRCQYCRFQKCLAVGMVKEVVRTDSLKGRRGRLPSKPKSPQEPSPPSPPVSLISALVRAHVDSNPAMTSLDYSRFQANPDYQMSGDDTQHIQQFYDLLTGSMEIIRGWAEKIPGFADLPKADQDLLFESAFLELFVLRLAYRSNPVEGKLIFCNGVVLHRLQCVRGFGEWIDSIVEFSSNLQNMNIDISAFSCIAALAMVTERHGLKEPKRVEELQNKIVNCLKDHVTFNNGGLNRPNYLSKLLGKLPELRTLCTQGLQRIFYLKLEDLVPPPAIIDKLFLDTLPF
Sequence of Nuclear respiratory factor 1 (Homo sapiens) (Q16656 whole entry, looked up): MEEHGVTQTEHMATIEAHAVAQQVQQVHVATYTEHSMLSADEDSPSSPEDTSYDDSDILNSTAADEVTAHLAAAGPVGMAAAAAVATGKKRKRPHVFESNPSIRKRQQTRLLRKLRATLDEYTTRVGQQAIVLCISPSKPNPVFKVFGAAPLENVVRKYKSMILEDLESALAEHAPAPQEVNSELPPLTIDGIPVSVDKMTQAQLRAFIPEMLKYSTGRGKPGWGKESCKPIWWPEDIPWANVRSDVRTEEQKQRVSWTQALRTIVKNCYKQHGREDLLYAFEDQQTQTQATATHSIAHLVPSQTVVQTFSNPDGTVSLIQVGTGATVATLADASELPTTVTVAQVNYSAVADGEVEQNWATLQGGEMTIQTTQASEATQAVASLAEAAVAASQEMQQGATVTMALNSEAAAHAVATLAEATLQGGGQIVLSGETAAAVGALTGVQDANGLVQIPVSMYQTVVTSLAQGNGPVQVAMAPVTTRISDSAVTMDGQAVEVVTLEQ
Sequence of Hepatocyte nuclear factor 4-alpha (Homo sapiens) (P41235 whole entry, looked up, the tested form may be a part): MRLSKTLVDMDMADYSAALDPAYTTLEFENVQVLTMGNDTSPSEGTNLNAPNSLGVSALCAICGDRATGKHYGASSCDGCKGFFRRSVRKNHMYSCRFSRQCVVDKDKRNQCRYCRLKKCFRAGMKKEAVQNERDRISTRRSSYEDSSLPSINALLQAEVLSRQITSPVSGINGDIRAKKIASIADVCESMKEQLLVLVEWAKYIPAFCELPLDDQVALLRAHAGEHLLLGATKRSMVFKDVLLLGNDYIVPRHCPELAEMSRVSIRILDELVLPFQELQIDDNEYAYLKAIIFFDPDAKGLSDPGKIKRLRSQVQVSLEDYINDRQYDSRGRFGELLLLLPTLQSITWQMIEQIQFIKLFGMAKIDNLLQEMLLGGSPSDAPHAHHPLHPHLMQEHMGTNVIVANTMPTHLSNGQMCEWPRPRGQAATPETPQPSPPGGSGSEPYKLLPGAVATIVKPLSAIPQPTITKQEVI
Sequence of Oxysterols receptor LXR-alpha (Homo sapiens) (Q13133 whole entry, looked up, the tested form may be a part): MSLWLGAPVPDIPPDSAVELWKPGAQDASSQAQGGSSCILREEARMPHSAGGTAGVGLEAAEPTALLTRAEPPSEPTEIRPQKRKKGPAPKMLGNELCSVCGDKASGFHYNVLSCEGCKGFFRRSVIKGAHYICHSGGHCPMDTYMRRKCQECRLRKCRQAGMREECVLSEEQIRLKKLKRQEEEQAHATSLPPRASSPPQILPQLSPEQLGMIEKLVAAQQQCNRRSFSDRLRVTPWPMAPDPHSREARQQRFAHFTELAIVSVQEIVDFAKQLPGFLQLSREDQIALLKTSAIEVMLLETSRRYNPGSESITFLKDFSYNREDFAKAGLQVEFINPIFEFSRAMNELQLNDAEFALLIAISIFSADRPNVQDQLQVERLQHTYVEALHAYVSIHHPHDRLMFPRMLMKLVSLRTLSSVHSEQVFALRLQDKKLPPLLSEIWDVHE

Structure (SMILES): CCOc1ccc(C(C)(C)COCc2cccc(Oc3ccccc3)c2)cc1
- outcome [1]: inactive
- outcome [2]: inactive
- outcome [3]: inactive
- outcome [4]: inactive
- outcome [5]: inactive
- outcome [6]: inactive
- outcome [7]: inactive
- outcome [8]: inactive
- outcome [9]: inactive
- outcome [10]: inactive
- outcome [11]: inactive
- outcome [12]: inactive
- outcome [13]: inactive

Structure (SMILES): c1nc[nH]n1
- outcome [14]: inactive
- outcome [15]: inactive
- outcome [2]: inactive
- outcome [3]: inactive
- outcome [4]: inactive
- outcome [5]: inactive
- outcome [6]: inactive
- outcome [7]: inactive
- outcome [8]: inactive
- outcome [9]: inactive
- outcome [10]: inactive
- outcome [11]: inactive
- outcome [12]: inactive
- outcome [13]: inactive

Structure (SMILES): CCCN(CCC)c1c([N+](=O)[O-])cc(C(C)C)cc1[N+](=O)[O-]
- outcome [3]: inactive
- outcome [4]: inactive
- outcome [5]: inactive
- outcome [6]: inactive
- outcome [7]: inactive
- outcome [9]: inactive
- outcome [10]: inactive
- outcome [11]: inactive
- AC50 [12]: 33.7 µM (active)
- AC50 [13]: 25.8 µM (active)

Structure (SMILES): Oc1ccccc1Br
- outcome [1]: inactive
- outcome [16]: inactive
- outcome [15]: inactive
- outcome [4]: inactive
- outcome [5]: inactive
- outcome [6]: inactive
- outcome [7]: inactive
- outcome [8]: inactive
- outcome [9]: inactive
- outcome [10]: inactive

Structure (SMILES): O=P1(N(CCCl)CCCl)NCCCO1 (centres undefined)
- outcome [14]: inactive
- outcome [15]: inactive
- outcome [2]: inactive
- outcome [4]: inactive
- outcome [5]: inactive
- outcome [6]: inactive
- outcome [7]: inactive
- outcome [8]: inactive
- outcome [17]: inactive
- outcome [9]: inactive
- outcome [10]: inactive
- outcome [11]: inactive
- outcome [13]: inactive

Structure (SMILES): C=CC(=O)OCC(F)(F)C(F)F
- outcome [16]: inactive
- outcome [15]: inactive
- outcome [2]: inactive
- outcome [3]: inactive
- outcome [4]: inactive
- outcome [5]: inactive
- outcome [6]: inactive
- outcome [7]: inactive
- AC50 [8]: 76 µM (active)
- AC50 [17]: 50.3 µM (active)
- outcome [9]: inactive
- AC50 [10]: 206 µM (active)
- AC50 [11]: 24.6 µM (active)
- outcome [11]: inactive
- outcome [12]: inactive
- AC50 [13]: 35.5 µM (active) and 37 µM (active)

Structure (SMILES): O=P(Oc1ccccc1)(Oc1ccccc1)Oc1ccccc1
- outcome [1]: inactive
- outcome [15]: inactive
- outcome [2]: inactive
- AC50 [3]: 47.9 µM (active)
- outcome [4]: inactive
- outcome [5]: inactive
- outcome [6]: inactive
- outcome [7]: inactive
- outcome [8]: inactive
- AC50 [17]: 28.5 µM (active)
- AC50 [9]: 25.2 µM (active)
- outcome [10]: inactive
- AC50 [11]: 27.3 µM (active)
- AC50 [12]: 32.2 µM (active)
- AC50 [13]: 27.6 µM (active)

Structure (SMILES): c1ccc(OP(Oc2ccccc2)Oc2ccccc2)cc1
- outcome [2]: inactive
- outcome [4]: inactive
- outcome [5]: inactive
- outcome [6]: inactive
- outcome [7]: inactive
- outcome [8]: inactive
- outcome [17]: inactive
- outcome [9]: inactive
- outcome [10]: inactive
- outcome [11]: inactive
- outcome [13]: inactive

Structure (SMILES): FC(F)(F)c1ccc(Cl)cc1
- outcome [18]: inactive
- outcome [14]: inactive
- outcome [16]: inactive
- outcome [15]: inactive
- outcome [2]: inactive
- outcome [4]: inactive
- outcome [5]: inactive
- outcome [6]: inactive
- outcome [7]: inactive
- outcome [8]: inactive
- outcome [17]: inactive
- outcome [9]: inactive
- outcome [10]: inactive

Structure (SMILES): O=C(O)C1C(C(=O)O)C2(Cl)C(Cl)=C(Cl)C1(Cl)C2(Cl)Cl (centres undefined)
- outcome [18]: inactive
- outcome [14]: inactive
- outcome [16]: inactive
- outcome [15]: inactive
- outcome [2]: inactive
- outcome [4]: inactive
- outcome [5]: inactive
- outcome [6]: inactive
- outcome [7]: inactive
- outcome [8]: inactive
- outcome [9]: inactive
- outcome [10]: inactive
- outcome [11]: inactive
- outcome [13]: inactive
